Compound activity from PubChem.
This is a sample that favours compounds with a hit; in the whole collection about 12% have one here.
USP8 block: blocks human USP8 ubiquitin-rhodamine cleavage; P40818; purified USP8, Ub-rhodamine cleavage fluorescence, 30 min; inhibition, % at 20 µM; 47,000 compounds, 4.2% hits
USP30 block: blocks human USP30 ubiquitin-rhodamine cleavage; 47,000 compounds, 5.3% hits; Q70CQ3; purified USP30, Ub-rhodamine cleavage fluorescence; AID 1645860; inhibition, % at 25 µM
USP17 inh: blocks human USP17 ubiquitin-rhodamine cleavage. 47,000 compounds, 6.5% hits. AID 1645855. purified USP17, Ub-rhodamine cleavage fluorescence, 3 h. inhibition, % at 50 µM
The depositor's hits bear a star; . = no result shown. Rule as the data show it: active = inhibition above about 30%; inactive = the rest.

SMILES	USP8 block	USP30 block	USP17 inh
Cc1ccc(CNC(=O)Cn2c(-c3ccccc3)nc(C)cc2=O)cc1	16	4	-3
Cc1ccc(OCC(O)CN2CCN(c3nc(-c4ccccc4)ns3)CC2)c([N+](=O)[O-])c1 (configuration not stated)	-49	-7	-18
CC(=O)c1cc(C)c(O)c(C)c1O	-1	-16	-15
COc1ccc(/C=C2\CSc3sccc3C2=O)cc1	11	21	20
c1ccc(-c2cc(N3CCC4(CC3)OCCO4)nc(-c3ccncc3)n2)cc1	0	-3	.
O=C(COC(=O)CCc1ccc(S(=O)(=O)N2CCOCC2)cc1)Nc1ccc2c(c1)OCCO2	10	20	.
COc1cc(C(=O)[C@@H]2[C@@H]3CCCN3[C@]3(C(=O)Nc4ccc(F)cc43)[C@@]23C(=O)Nc2ccccc23)cc(OC)c1OC	-2	-64	-8
O=C(Cn1c(CSc2ccccc2)nc2ccccc21)Nc1ccccc1F	51*	16	-4
COc1cccc(OC)c1C(=O)OCC(=O)Nc1ccc(Oc2ccccc2)cc1	11	23	14
CC(=O)Nc1ccc(NC(=O)C2(c3ccc(Cl)cc3)CCC2)cc1	-1	16	45*
Cc1c(C)n(-c2ccc(Br)cn2)c2ncnc(NCCCO)c12	-11	60*	4
COc1ccccc1CNC(=O)C1Oc2ccccc2NC1=O (configuration not stated)	3	.	-11
O=C(NCc1csc(-c2ccccc2)n1)c1ccccc1F	9	3	7
C[C@@H]1OC(O[C@@H]2C[C@H](c3ccc4c(c3O)C(=O)C3=C(C4=O)[C@@]4(OC5CC[C@H](O)[C@H](C)O5)C(=O)C[C@](C)(O)C[C@@]4(O)C=C3)O[C@H](C)C2O)CC[C@@H]1O[C@H]1C[C@@H](O)[C@H](O)[C@@H](C)O1 (some centres not stated)	-306	-389	-45
Cn1c(=O)[nH]c(=O)c2c1nc(NCc1ccco1)n2CCO	2	20	0
CCn1c(SCc2nc(N)c3ccccc3n2)nc2ccccc21	33*	39*	54*
c1ccc(-c2cc3nc(NCCc4ccccn4)ccn3n2)cc1	-32	-30	-22
CCCNc1cc(N2CCCC(CCC(=O)N3CCN(C(C)=O)CC3)C2)ncn1 (configuration not stated)	-171	-54	-32
CSc1cccc(NC(=O)CNC(=O)c2cc3ccccc3o2)c1	2	-27	65*
COc1ccc(-n2c(SCC(=O)Nc3cc(Cl)ccc3C(=O)O)nc3ccccc3c2=O)cc1Cl	39*	.	93*
CCc1nc(SCC(=O)Nc2ccccc2Cl)c2oc3ccccc3c2n1	5	-2	58*
Cc1sc(-c2cccnc2)nc1OC(=O)c1ccc(S(C)(=O)=O)cc1Cl	-68	26	13
CCOc1ccc(NC(=O)COc2ccc(F)cc2)c2cccnc12	17	-8	5
O=C(CCCn1c(=O)c2sccc2n(CC(=O)NCCC2=CCCCC2)c1=O)NCc1ccc2c(c1)OCO2	4	20	50*
COc1ccc(C)cc1NC(=O)CN1C(=O)C2CCCC2=Nc2ccccc21 (configuration not stated)	42*	77*	82*
SMILES	USP8 block	USP30 block	USP17 inh
COc1ccc(-c2csc(C)n2)cc1S(=O)(=O)N1CCC(C)CC1	-7	-80	2
Cc1ccc(-c2noc(-c3ccc(N4CCC5(CC4)OCCO5)nc3)n2)cc1	5	-1	1
O=c1[nH]c(C2CCN(S(=O)(=O)c3ccc(S(=O)(=O)NC4CCCCC4)cc3)CC2)nc2c1nnn2Cc1c(Cl)cccc1Cl	40*	50*	10
O=C(Nc1ccc2c(N3CCOCC3)ncnc2c1)c1ccccc1F	-4	-17	-12
Cc1ccc(NC(=O)CN2C(=O)CC(c3ccccc3)S(=O)(=O)c3ccccc32)c(C)c1 (configuration not stated)	0	7	1
O=C(CCc1nnc2ccc(N3CCCCC3)nn12)NCCN1CCOCC1	41*	13	10
COc1ccc(/C=C2\NC(=O)[C@H]3Cc4ccccc4CN3C2=O)cc1	46*	-7	1
COc1ccc(C(=O)N2CCCC(c3ccn[nH]3)C2)cn1 (configuration not stated)	0	7	-2
CCCCc1c(C)nc2nc(N(Cc3ccccc3)C(C)=O)[nH]n2c1=O	11	14	11
NC1=CC(=O)C(Nc2ccccc2O)=CC1=O	36*	-35	42*
Nc1c(-c2ccccn2)nsc1C(=O)N1CCN(c2ccccn2)CC1	-14	21	5
